# In PubChem BioAssay:
# Several values for one entry are separate records, joined by “and”; a condition that tells them apart may be missing. Identical values can stand only once. Some compounds were tested as several samples or in several runs, with calls that do not always agree. Activity calls are given as the source filed them.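 The calls were made as follows, unless noted: active = mean z-score across replicates of 1.96 or higher in either the MELAS or the Rieske mutant cell line; inactive = the rest.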
# How the values were obtained:
# [1] = stimulators of nuclear beta-catenin in C2C12, primary screen, imaging, WNT3A-conditioned medium, mouse C2C12, NPC library (AID 1117326; in the data active = nuclear beta-catenin stimulation mostly above about 4.2%, no sharp cut-off; inactive = mostly below about 10%); settings: stronger effect = higher value
# [2] = stimulators of insulin release from INS-1E, primary screen, cell-based, 5 mM glucose, NPC library (AID 1117329;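 active = compound raises insulin release from rat beta cells at 5 mM glucose, no numeric limit stated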); settings: rat INS-1E insulin secretion, at 10 µM, stronger effect = higher value
# [3] = growth inhibition of GSK3B-pretreated HCT116 cells – cell-based, CellTiter-Glo, 0.2 to 20 µM (AID 1117336;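 active = compounds lowering colon cancer cell viability after pretreatment blocking the GSK3B kinase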); settings: HCT116 viability after GSK3B inhibitor, at 20 µM, stronger effect = higher value
# [4] = inhibition of endothelial tube formation, primary screen, imaging, VEGF stimulated, CD31 staining, tube area, NPC library (AID 1117340;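 active = compound that reduces growth-factor-driven endothelial tube area in a mixed cell culture, no cutoff stated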); settings: VEGF-stimulated ADSC/ECFC co-culture, at 10 µM, stronger effect = higher value
# [5] = glucagon-like peptide 1 release enhancers, primary assay, NCI-H716 cell line, NPC library (AID 1117341;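 active = compound raises GLP1 secretion from the human gut endocrine cells, with no numeric limit stated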); settings: NCI-H716 cells, at 10 µM, stronger effect = higher value
# [6] = HCT116 colon cancer cell growth inhibition, primary screen, CellTiter-Glo luminescence, NPC library (AID 1117342;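 active = compounds that lower survival of HCT116 colon cancer cells in the luminescence readout, no numeric limit stated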); settings: at 20 µM (top of the series)
# [7] = CellTiter-Glo luminescent readout of SW480 viability loss, NPC library primary (AID 1117343;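 active = compounds that lower viability of the colon cancer cells in the luminescence readout, with no numeric limit stated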); settings: CellTiter-Glo luminescence; at 20 µM (top of the series)
# [8] = decreased DLD-1 cellular survival, CellTiter-Glo luminescent readout, NPC compound collection, primary HTS (AID 1117346;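 active = compounds that lower survival of DLD-1 colon cancer cells in the luminescence readout, no cutoff given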); settings: DLD-1 viability, CellTiter-Glo luminescence; at 20 µM (top of the series)
# [9] = target: 6-phosphogluconate dehydrogenase, decarboxylating (Homo sapiens) (UniProt P52209); assay: 6PGD enzyme inhibitors, primary screen, biochemical, human, recombinant enzyme, NADPH absorbance (AID 1159550;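 active = at least 20% inhibition of 6-phosphogluconate dehydrogenase activity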); settings: recombinant 6PGD, NADPH absorbance 341 nm; at 10 µM; stronger effect = higher value
# 6-phosphogluconate dehydrogenase, decarboxylating (Homo sapiens), sequence (P52209 whole entry, looked up): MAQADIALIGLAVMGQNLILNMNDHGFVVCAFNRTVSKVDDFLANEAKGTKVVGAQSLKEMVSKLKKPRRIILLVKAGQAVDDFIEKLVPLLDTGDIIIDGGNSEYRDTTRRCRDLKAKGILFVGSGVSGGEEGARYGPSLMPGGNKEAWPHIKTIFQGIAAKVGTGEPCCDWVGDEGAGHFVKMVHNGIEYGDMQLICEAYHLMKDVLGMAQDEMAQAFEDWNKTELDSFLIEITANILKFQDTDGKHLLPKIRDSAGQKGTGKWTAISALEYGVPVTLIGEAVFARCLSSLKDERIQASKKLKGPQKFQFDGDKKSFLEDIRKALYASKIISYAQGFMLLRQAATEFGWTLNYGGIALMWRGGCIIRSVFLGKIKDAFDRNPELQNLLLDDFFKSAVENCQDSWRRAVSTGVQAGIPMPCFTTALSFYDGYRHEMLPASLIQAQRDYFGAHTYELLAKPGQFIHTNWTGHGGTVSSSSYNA
# [10] = modulation of C. elegans fzo-1 (AID 1259413; call rule not given here;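 also: fzo-1 mutant C. elegans worms in liquid wells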); settings: C. elegans fzo-1 modulator screen, mean read-out; stronger effect = higher value
# [11] = differential killing of epithelial or mesenchymal cells, primary screen, imaging, PC-3E GFP, TEM4-18 mCherry, co-culture (AID 1345086;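 active = compounds killing one labelled cell type while sparing the other, by normalised counts and ratio limits, not self-fluorescent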;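 as to all read-outs here: cells exposed to compound for 72 h before imaging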;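 as to red/green cell ratio (normalised): normalised mesenchymal count divided by normalised epithelial count so high means epithelial killing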); settings: imaging cell counts, at 1 µM; for red/green cell ratio (normalised): actives lie on both sides, counts scaled to control wells, 1 = unselective
# [12] = survival rescue of mitochondrial mutant cells in low glucose, primary screen, MELAS cybrids, Rieske KO mouse fibroblasts, CellTiter-Glo (AID 1508586);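 also: z relative to plate mean and SD of compound and empty wells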
# [13] = target: NAD(+) hydrolase SARM1 (Homo sapiens) (UniProt Q6SZW1); assay: SARM1 TIR NADase inhibitors, cell lysate, NAD-Glo luminescence (AID 1508614;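 active = compound whose remaining NAD level is above about 45 nM, limit read from the data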;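 also: higher remaining NAD means stronger inhibition of SARM1 NADase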); settings: SAM-TIR HEK293T lysate NADase, at 1 µM, stronger effect = higher value
# NAD(+) hydrolase SARM1 (Homo sapiens), sequence (Q6SZW1 whole entry, looked up, the tested form may be a part): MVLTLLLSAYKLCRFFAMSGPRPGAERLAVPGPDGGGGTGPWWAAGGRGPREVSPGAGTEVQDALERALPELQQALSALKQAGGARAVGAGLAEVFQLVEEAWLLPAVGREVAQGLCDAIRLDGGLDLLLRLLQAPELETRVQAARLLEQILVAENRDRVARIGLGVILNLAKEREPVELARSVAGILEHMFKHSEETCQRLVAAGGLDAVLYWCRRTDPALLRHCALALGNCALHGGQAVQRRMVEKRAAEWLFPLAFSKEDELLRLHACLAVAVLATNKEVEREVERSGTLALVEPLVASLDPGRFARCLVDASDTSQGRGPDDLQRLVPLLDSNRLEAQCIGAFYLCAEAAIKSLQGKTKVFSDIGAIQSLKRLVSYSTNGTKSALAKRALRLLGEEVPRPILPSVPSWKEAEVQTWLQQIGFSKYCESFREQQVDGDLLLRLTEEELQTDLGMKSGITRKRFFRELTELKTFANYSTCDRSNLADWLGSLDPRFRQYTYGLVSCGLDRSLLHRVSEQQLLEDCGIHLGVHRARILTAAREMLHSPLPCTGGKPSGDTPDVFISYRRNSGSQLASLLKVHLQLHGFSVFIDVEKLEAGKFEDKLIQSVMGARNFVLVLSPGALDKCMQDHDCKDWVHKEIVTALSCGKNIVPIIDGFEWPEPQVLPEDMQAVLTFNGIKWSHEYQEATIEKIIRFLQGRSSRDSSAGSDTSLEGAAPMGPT
# [14] = target: Mitogen-activated protein kinase 7 (Homo sapiens) (UniProt Q13164); assay: ERK5 transactivation activators in reporter cells, primary screen, cell-based, HTS (AID 1508626;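 active = luciferase signal above three times the same-plate solvent-only control wells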;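 also: luciferase driven by Gal4-ERK5 fusion binding five Gal4 sites before minimal TATA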); settings: HeLa Gal4-ERK5 transactivation, 18 h, at 5 µM, stronger effect = higher value
# Mitogen-activated protein kinase 7 (Homo sapiens), sequence (Q13164 whole entry, looked up, the tested form may be a part): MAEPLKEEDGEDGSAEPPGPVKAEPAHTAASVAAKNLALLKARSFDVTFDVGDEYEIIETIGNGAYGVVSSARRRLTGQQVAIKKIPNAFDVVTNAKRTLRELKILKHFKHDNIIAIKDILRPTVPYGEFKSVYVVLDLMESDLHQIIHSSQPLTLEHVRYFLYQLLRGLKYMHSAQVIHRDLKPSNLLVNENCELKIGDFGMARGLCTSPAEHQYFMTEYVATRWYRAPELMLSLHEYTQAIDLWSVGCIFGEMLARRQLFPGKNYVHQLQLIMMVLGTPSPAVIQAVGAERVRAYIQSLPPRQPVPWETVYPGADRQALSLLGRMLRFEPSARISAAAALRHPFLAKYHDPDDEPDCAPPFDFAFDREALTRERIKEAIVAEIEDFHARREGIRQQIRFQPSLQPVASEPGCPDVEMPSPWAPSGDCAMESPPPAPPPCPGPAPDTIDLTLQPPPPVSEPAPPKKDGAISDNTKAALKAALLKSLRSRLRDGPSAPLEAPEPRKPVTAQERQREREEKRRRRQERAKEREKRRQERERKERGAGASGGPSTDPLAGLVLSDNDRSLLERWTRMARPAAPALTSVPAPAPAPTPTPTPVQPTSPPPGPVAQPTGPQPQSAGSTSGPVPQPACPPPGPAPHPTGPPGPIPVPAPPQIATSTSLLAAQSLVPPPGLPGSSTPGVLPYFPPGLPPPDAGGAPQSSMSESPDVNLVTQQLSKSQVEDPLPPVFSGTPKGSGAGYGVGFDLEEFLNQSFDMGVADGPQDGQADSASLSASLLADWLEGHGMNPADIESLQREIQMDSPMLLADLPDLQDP
# [15] = ICB984 medulloblastoma cell growth inhibition, synergistic combos for chromothripsis tumors, cisplatin or BGB combos (AID 1671451; call rule not given here;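 also: cells exposed for 96 hours before readout; 0% = vehicle DMSO and 100% = killing by high DMSO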); settings: ICB984 medulloblastoma cells, drug combinations, stronger effect = higher value
# F380Y = assay: modulators of BK channel variants, profiling panel, selectivity assay, cell-based, U2OS BacMam, thallium flux, beta subunits (AID 1259406;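 active = thallium flux through the channel raised or lowered by more than 3 SD from vehicle-only wells, actives on both sides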;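 also: initial slope of Thallos dye fluorescence rise after thallium is added; log ratio against the mean of 0.3% DMSO vehicle wells on the same plate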); settings: at 30 µM
# F380Y/beta1 = assay: as above; settings: at 30 µM
# F380Y/beta2Delta = assay: as above; settings: at 30 µM
# [16] = sensitizers of A549 cells to miR-34 induction, primary screen, imaging, A549 dox-inducible miR-34, nuclei and caspase counts (AID 1347080;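 active = compounds whose cell count with miR-34 switched on is under 0.7 times the count with it off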); settings: A549 miR-34 inducible, Hoechst nuclei count, 48 h
# [17] = measured here: epithelial PC-3E GFP cell survival
# [18] = measured here: mesenchymal TEM4-18 mCherry cell survival
# [19] = MELAS cybrid survival, CellTiter-Glo 48 h, stronger effect = higher value
# [20] = Rieske KO mouse fibroblast survival, CellTiter-Glo 72 h
smiles,measurement,setting,value
Nc1nc2c(ncn2COCCO)c(=O)[nH]1,nuclear beta-catenin stimulation,[1]; at 10 µM,3% (inactive)
same,nuclear beta-catenin stimulation,"[1]; stimulation, at 2 µM",-1%
same,insulin secretion stimulation,[2],0.5% (inactive)
same,viability decrease,[3],-0.3% (inactive)
same,tube area decrease,[4],8.6% (inactive)
same,GLP1 secretion stimulation,[5],-0.5% (inactive)
same,inhibition of viability,[6],-3.47% (inactive)
same,viability decrease (inhibition),[7],23.2% (inactive)
same,viability decrease (inhibition),[8],-16.2% (inactive)
same,inhibition,[9],18.2% (inactive)
same,mean signal,[10],281 (inactive)
same,red/green cell ratio (normalised),[11],1.25 (inactive)
same,normalised cell number,[11]; [17],1.01
same,normalised cell number,[11]; [18],1.26
same,z-score,[12]; [19],-0.252 (inactive) and -0.378 (inactive) and 0.479
same,z-score,[12]; [20],0.554 and 0.269 and 2.37
same,remaining NAD,[13],10 nM (inactive)
same,luciferase signal,[14],40 AU (inactive)
same,inhibition,"[15]; BGB IC20 combo, at 0.005 µM",14.3% and 0.139%
same,inhibition,"[15]; BGB IC40 combo, at 0.005 µM",-30.6% and -19%
same,inhibition,"[15]; BGB IC40 combo, at 0.05 µM",-33.3% and -34.4%
same,inhibition,[15]; at 0.5 µM,-25.4% (inactive) and -25.1% (inactive)
same,inhibition,"[15]; cisplatin combo, at 0.05 µM",-37% and -39.3%
same,inhibition,"[15]; cisplatin combo, at 0.5 µM",-27.7% and -16.9%
same,inhibition,"[15]; cisplatin combo, at 5 µM",-26.2% and -27.5%
same,inhibition,"[15]; measured here: 5 uM single agent, at 5 µM",-25.9% and 2.01%
same,log fold change Tl+ flux,F380Y,0.00551 (inactive)
same,log fold change Tl+ flux,F380Y/beta1,-0.0568 (inactive)
same,log fold change Tl+ flux,F380Y/beta2Delta,0.0127 (inactive)
CN1C(C(=O)Nc2ccccn2)=C(O)c2ccccc2S1(=O)=O,nuclear beta-catenin stimulation,[1]; at 10 µM,6.3% (inactive)
same,nuclear beta-catenin stimulation,"[1]; stimulation, at 2 µM",0.5%
same,insulin secretion stimulation,[2],-2.9% (inactive)
same,viability decrease,[3],-12.7% (inactive)
same,tube area decrease,[4],3.1% (inactive)
same,GLP1 secretion stimulation,[5],1.4% (inactive)
same,inhibition of viability,[6],-10.9% (inactive)
same,viability decrease (inhibition),[7],15.6% (inactive)
same,viability decrease (inhibition),[8],12.8% (inactive)
same,inhibition,[9],7.63% (inactive)
same,mean signal,[10],261 (inactive)
same,red/green cell ratio (normalised),[11],1.3 (inactive)
same,normalised cell number,[11]; [17],0.96
same,normalised cell number,[11]; [18],1.24
same,z-score,[12]; [19],-0.176 (inactive) and -0.255 (inactive) and -0.0452 (inactive)
same,z-score,[12]; [20],0.725 and -0.177 and -0.896
same,remaining NAD,[13],10 nM (inactive)
same,luciferase signal,[14],56 AU (inactive)
same,log fold change Tl+ flux,F380Y,0.0868 (inactive)
same,log fold change Tl+ flux,F380Y/beta1,0.0287 (inactive)
same,log fold change Tl+ flux,F380Y/beta2Delta,0.0109 (inactive)
O=C(O)COc1nn(Cc2ccccc2)c2ccccc12,nuclear beta-catenin stimulation,[1]; at 10 µM,-0.5% (inactive)
same,nuclear beta-catenin stimulation,"[1]; stimulation, at 2 µM",2.2%
same,insulin secretion stimulation,[2],-0.7% (inactive)
same,viability decrease,[3],3.8% (inactive)
same,tube area decrease,[4],-13% (inactive)
same,GLP1 secretion stimulation,[5],1.7% (inactive)
same,inhibition of viability,[6],8.1% (inactive)
same,viability decrease (inhibition),[7],12.1% (inactive)
same,viability decrease (inhibition),[8],8.6% (inactive)
COC(=O)C1=C(C)NC(C)=C(C(=O)OCC(C)=O)C1c1ccccc1[N+](=O)[O-] (stereo not drawn),nuclear beta-catenin stimulation,[1]; at 10 µM,1.6% (inactive)
same,nuclear beta-catenin stimulation,"[1]; stimulation, at 2 µM",1.2%
same,insulin secretion stimulation,[2],-0.3% (inactive)
same,viability decrease,[3],25.5% (inactive)
same,tube area decrease,[4],7% (inactive)
same,GLP1 secretion stimulation,[5],-2.7% (inactive)
same,inhibition of viability,[6],39.1% (inactive)
same,viability decrease (inhibition),[7],69.6% (active)
same,viability decrease (inhibition),[8],28.3% (inactive)
N=C(N)c1ccc(OCCCCCOc2ccc(C(=N)N)cc2)cc1,nuclear beta-catenin stimulation,[1]; at 10 µM,-0.7% (inactive)
same,nuclear beta-catenin stimulation,"[1]; stimulation, at 2 µM",1.1%
same,insulin secretion stimulation,[2],2.3% (inactive)
same,viability decrease,[3],0.4% (inactive)
same,tube area decrease,[4],43.4% (active)
same,GLP1 secretion stimulation,[5],-3.5% (inactive)
same,inhibition of viability,[6],12.5% (inactive)
same,viability decrease (inhibition),[7],60.9% (active)
same,viability decrease (inhibition),[8],55.1% (active)
same,inhibition,[9],12.1% (inactive)
same,red/green cell ratio (normalised),[11],0.75 (inactive)
same,normalised cell number,[11]; [17],1.05
same,normalised cell number,[11]; [18],0.79
same,fold change,"[16]; stronger effect = lower value, cell number ratio, induced over uninduced",0.873 (inactive) and 0.95 (inactive) and 1.08 (inactive)
same,fold change,[16]; measured here: relative caspase fold change +Dox/-Dox,1.42 and 0.678 and 1.37
same,cell count,"[16]; measured here: total cells with miR-34 induction, stronger effect = lower value",4130 and 4260 and 6460
same,cell count,[16]; measured here: total cells without miR-34 induction,4730 and 4480 and 6000
same,z-score,[12]; [19],6.07 (active) and -3.61 (inactive) and 2.69 (active)
same,z-score,[12]; [20],6.42 and -2.57 and -1.21
same,remaining NAD,[13],10 nM (inactive)
